High-throughput results as filed in PubChem.
LMP1 NFkB inh = Epstein-Barr LMP1 NF-kappaB reporter inhibition. AID 504558. LMP1-induced NF-kappaB luciferase reporter cells, luminescence. inhibition, % at 12.5 µM. 350,000 tested, 0.69% active; in the data active = inhibition above about 41%;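 note: 0% = neutral control wells and 100% = reference inhibitor control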
Peg3 prom inh = inhibitors of Peg3 promoter | inhibition, % at 20 µM | HeLa PEG-Prom luciferase reporter, luminescence, overnight | 360,000 tested, 1.7% active;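 active = inhibition of at least 50% at 20 µM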
Shn3 3UTR inh = Schnurri-3 reporter inhibition in Clone20 osteoblasts; inhibition, % at 12.5 µM; AID 588674; 360,000 tested, 0.52% active; Clone20 osteoblast Shn3 3'UTR firefly luciferase, 24 h;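 active = mean inhibition of at least 75% with every replicate also reaching 75%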;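 note: 0% = median of neutral control wells and 100% = pilot-screen positive control compound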
TROY NFkB inh = TROY signaling inhibition. Q293 LMP1-TROYcd NF-kB luciferase reporter, 4 h. inhibition, % at 10 µM. 360,000 tested, 0.98% active. AID 1347056;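 active = compounds whose plate-normalised and pattern-corrected inhibition of the luciferase reporter signal at the single screening dose is 50% or more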
TWEAK-Fn14 inh = blocks TWEAK-Fn14 interaction in a reporter cell assay | TWEAK-stimulated Fn14 reporter cells, luciferase luminescence, 8 h | inhibition, % at 10 µM | 360,000 tested, 2% active; in the data active = inhibition above about 50%
TRPM1 prom inh = MITF TRPM1 promoter inhibition in SK-MEL-5 cells. 330,000 tested, 0.83% active. AID 488899. SK-MEL-5 TRPM1 promoter luciferase, 24 h. inhibition, % at 12.5 µM;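 active = mean inhibition across replicates of 60% or more, whatever share of single replicates reaches that level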
* = called active by the depositor. An excerpt weighted towards active compounds, which were near 4.1% of everything screened.

Screening CCOC(=O)C1CCCN(C(=O)c2cccc(S(=O)(=O)N(Cc3ccccc3)c3ccccc3OC)c2)C1 (centres undefined) returned LMP1 NFkB inh 5, Peg3 prom inh 12, Shn3 3UTR inh 7, TROY NFkB inh -3, TWEAK-Fn14 inh 5 and TRPM1 prom inh 4.
For COc1cc(Cl)cc(/C=N\NC(=O)c2ccc3c(c2)OCO3)c1O the results were LMP1 NFkB inh 31, Peg3 prom inh 26, Shn3 3UTR inh 88*, TROY NFkB inh -21 and TWEAK-Fn14 inh -59.
Screening O=C1c2ccccc2-c2onc3ccc(Oc4ccccc4)c1c23 returned LMP1 NFkB inh 53*, Peg3 prom inh 104*, Shn3 3UTR inh 90*, TROY NFkB inh -7, TWEAK-Fn14 inh 56* and TRPM1 prom inh 97*.
For OCCCNc1ncnc2c1cnn2-c1ccc(Cl)cc1 the results were LMP1 NFkB inh -1, Peg3 prom inh -88, Shn3 3UTR inh -17, TROY NFkB inh 15, TWEAK-Fn14 inh 68* and TRPM1 prom inh -32.
For CN(CCO)C(=O)c1nc[nH]c1C(=O)N1CCN(C(=O)OC(C)(C)C)CC1 the results were LMP1 NFkB inh -2, Peg3 prom inh -20, Shn3 3UTR inh -18, TROY NFkB inh -13 and TWEAK-Fn14 inh -4.
`Cc1cc(NCCCCCCCNc2cc(C)nc3cc([N+](=O)[O-])ccc23)c2ccc([N+](=O)[O-])cc2n1` gave LMP1 NFkB inh 79*, Peg3 prom inh 102*, Shn3 3UTR inh 86*, TROY NFkB inh 34, TWEAK-Fn14 inh 77* and TRPM1 prom inh inconclusive.
Screening O=C(O)C1CN(C(=O)c2ccccc2)c2cc(Cl)ccc2O1 (centres undefined) returned LMP1 NFkB inh -1, Peg3 prom inh -12, Shn3 3UTR inh -2, TROY NFkB inh 12, TWEAK-Fn14 inh 10 and TRPM1 prom inh -1.
O=C(NC(=S)Nc1ccc(CN2CCOCC2)cc1)c1ccc2c(c1)OCCO2 was read as LMP1 NFkB inh -12, Peg3 prom inh -104, TROY NFkB inh 17, TWEAK-Fn14 inh -17 and TRPM1 prom inh -8.
`Cc1ccccc1-c1ccc(Nc2ccc(N3CCOCC3)cc2)nn1` gave LMP1 NFkB inh -8, Peg3 prom inh -40, Shn3 3UTR inh 19, TROY NFkB inh -19, TWEAK-Fn14 inh -13 and TRPM1 prom inh -16.
CC1(C)CCN2CCC(C)(C)c3c(O)ccc1c32 was read as LMP1 NFkB inh 19, Peg3 prom inh 48, Shn3 3UTR inh 58, TROY NFkB inh 47, TWEAK-Fn14 inh 64* and TRPM1 prom inh 64*.
O=C(CN1C(=O)CCC1=O)NNc1ccc2ccccc2c1 was read as LMP1 NFkB inh -15, Peg3 prom inh -6, Shn3 3UTR inh -14, TROY NFkB inh 67*, TWEAK-Fn14 inh 70* and TRPM1 prom inh 19.
For Cc1ccc(C2C3=C(CC(C)(C)CC3=O)N=C3c4ccccc4C(=O)C32)cc1 (centres undefined) the results were LMP1 NFkB inh 6, Peg3 prom inh 32, Shn3 3UTR inh 12, TROY NFkB inh 28, TWEAK-Fn14 inh 58* and TRPM1 prom inh 1.
`Cn1c(=N)n(CC(=O)c2ccc(Br)s2)c2ccccc21` gave LMP1 NFkB inh -43, Peg3 prom inh -138, Shn3 3UTR inh -29, TROY NFkB inh 26, TWEAK-Fn14 inh 8 and TRPM1 prom inh -15.
`Cn1c(/C=C/c2ccc(Cl)cc2)c([N+](=O)[O-])c(=O)n(C)c1=O` gave LMP1 NFkB inh 0, Peg3 prom inh 15, Shn3 3UTR inh -4, TROY NFkB inh 4, TWEAK-Fn14 inh 56* and TRPM1 prom inh inconclusive.
Screening Cc1ccc(-c2nn(-c3cc(N4CCNCC4)ccc3[N+](=O)[O-])c(=O)c3ccccc23)cc1 returned LMP1 NFkB inh -11, Peg3 prom inh 102*, Shn3 3UTR inh 29, TROY NFkB inh -4, TWEAK-Fn14 inh -17 and TRPM1 prom inh 47.
O=C(c1ccccc1)N1CCSC1=S was read as LMP1 NFkB inh 27, Peg3 prom inh -4, Shn3 3UTR inh -1, TROY NFkB inh 22, TWEAK-Fn14 inh 5 and TRPM1 prom inh -2.
`CC(C)(C)c1cc(NC(=O)c2cccc(S(=O)(=O)N3CCOCC3)c2)no1` gave LMP1 NFkB inh -11, Peg3 prom inh 19, Shn3 3UTR inh 17, TROY NFkB inh 7, TWEAK-Fn14 inh 2 and TRPM1 prom inh 4.
